# High-throughput results: PubChem, National Center for Advancing Translational Sciences (NCATS)
# RORg inh – blocks mouse ROR gamma transcriptional activity | P51450 | Drosophila S2 Gal4-RORgamma UAS-luciferase reporter, 20 h | 5.4% of 310,000 active | Potency, µM (doses to about 53.6 µM), actives largely listed as inhibitors; also: nearly all actives have a fitted effect of over 60% in size
# Target sequence (P51450 whole entry, looked up, the tested form may be a part): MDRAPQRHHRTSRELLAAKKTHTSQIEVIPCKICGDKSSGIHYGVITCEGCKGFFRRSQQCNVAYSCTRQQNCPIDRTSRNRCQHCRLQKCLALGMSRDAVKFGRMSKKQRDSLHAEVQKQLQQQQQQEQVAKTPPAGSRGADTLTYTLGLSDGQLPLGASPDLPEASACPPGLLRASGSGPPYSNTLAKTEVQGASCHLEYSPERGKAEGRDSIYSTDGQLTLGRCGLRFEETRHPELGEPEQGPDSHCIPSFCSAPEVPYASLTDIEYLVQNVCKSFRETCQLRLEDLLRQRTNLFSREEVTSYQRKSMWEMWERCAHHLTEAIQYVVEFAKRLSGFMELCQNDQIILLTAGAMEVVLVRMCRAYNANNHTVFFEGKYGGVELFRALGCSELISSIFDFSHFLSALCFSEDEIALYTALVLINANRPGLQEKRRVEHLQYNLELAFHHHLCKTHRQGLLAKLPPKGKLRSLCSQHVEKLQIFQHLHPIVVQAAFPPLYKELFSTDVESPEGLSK
#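 Stably transfected Drosophila Schneider cells are the test system, with ROR gamma fused to Gal4 and luciferase under UAS control; luminescence is read after 20 hr of 700 uM copper sulfate induction at ambient temperature.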
# VP16 counter – Gal4-VP16 reporter inhibition counter-screen. Drosophila S2 Gal4-VP16 UAS-luciferase, luminescence, 20 h. Potency, µM (doses to about 53.6 µM), actives largely listed as inhibitors. 3.5% of 310,000 active. AID 2546;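 also: Gal4-VP16 expression switched on by copper sulfate through the metallothionein promoter; nearly all actives have a fitted effect of over 50% in size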
# KinaseGlo FLuc – blocks Kinase-Glo luciferase, a counter-screen artifact; Q27757; Kinase-Glo luciferase, ATP luminescence, 8 min; Potency, µM (series often up to 38.3 µM), hits mostly inhibitors; 0.28% of 200,000 active; AID 1379; also: nearly all actives have a fitted effect of over 60% in size
#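 Light output from Kinase-Glo luciferase with luciferin and 10 uM ATP in 50 mM imidazole pH 7.2, KCl, MgCl2, Tween 20, BSA; compound pin-delivered, 8-min ambient incubation, then luminescence read.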
# Numbers stand for hits; 0 = inactive; ? = inconclusive; - = no result shown; [ ] = dose if it differs, or a comment. A selection: hits, their analogues and other compounds. The true share with any hit is near 6.4%. Calls follow the shape of the dose curve; as a rule, active = well fitted curve in the direction sought with a large enough effect; inconclusive = small, poorly fitted or top-dose-only effect, or another doubt; inactive = no such curve, though single readings can be large; an effect the other way counts as inactive or inconclusive.
SMILES,RORg inh,VP16 counter,KinaseGlo FLuc
C=CCOc1c(CNc2cccc(C(=O)O)c2)cccc1OCC,0,0,0
Cc1ccc(NC(=S)NNC(=S)Nc2ccc(C)cc2C)cc1,0,0,0
C/C(=N/NC(=O)c1ccncc1)c1ccccc1Cl,-,-,0[7.66 µM]
O=C(COC(=O)/C(=C/c1cccs1)c1cccs1)NC(c1ccccc1)c1ccccc1,0,0,0
O=C(Nc1cccc([N+](=O)[O-])c1)Nc1cccs1,0,0,0
CCCn1c(NC(=O)c2ccc(Br)cc2)nc2ccccc21,1µM,1.26µM,0
FC(F)(F)c1ccccc1NC(=S)NC1CCN(Cc2ccccc2)CC1,0,0,0
O=C(NC(=S)Nc1cccc2ncccc12)c1ccco1,?,0,0
CCCCCCOC(=O)C(C#N)c1nc2ccccc2nc1N1CCN(CC)CC1 (stereo unspecified),10µM,?,0
O=S(=O)(c1ccc(NC(=S)NCCC(c2ccccc2)c2ccccc2)cc1)N1CCOCC1,0,0,0
CC(=O)Nc1cccc(NC(=O)Cc2nc(-c3ccccc3)sc2-c2ccc(C)cc2)c1,?,0,0
Cn1cc(/C=N\NC(=O)C2COc3ccccc3O2)c2ccccc21 (stereo unspecified),?,?,0
CCCNC(=O)CS(=O)(=O)c1ccccc1,0,0,-
COc1cccc(NC(=S)NN=C2CCC(C(C)(C)C)CC2)c1 (stereo unspecified),?,0,0
C=CCn1c(SCC(=O)NNC(=O)Nc2ccc(C)cc2)nnc1-c1ccccc1,0,0,-
CCc1c(C)nc2cc(-c3ccc(OC)c(OC)c3)nn2c1NCC1CC1,11µM,4.5µM,0
COC(=O)c1ccc2c(=O)n(Cc3ccc(C(=O)NC(C)C)cc3)c(=S)[nH]c2c1,0,0,0
O=C(NCCc1nc2ccccc2[nH]1)/C(=C/c1ccc2c(c1)OCO2)NC(=O)c1ccc(Cl)cc1Cl,?,?,0
CCc1nn(CC(=O)N2CCN(c3ccc(F)cc3)CC2)c(=O)c2cc3occc3n12,0,0,-
CCS/C(N)=N/N=C/c1cc(C)ccc1O,0.71µM,2µM,0
O=C(O)c1cc(S(=O)(=O)Nc2ccc(O)cc2)ccc1Cl,-,-,0
Cc1cc(NC(=O)Cc2ccccc2)c2ccccc2n1,?,3.2µM,0
Cc1ccc(C(=O)Nc2nccc(-c3cccs3)n2)cc1,0,0,0
N=c1c2c3c(sc2ncn1CCCO)CCCC3,0,0,0
CC(C)(C)C1CCC(=NNC(=O)C(=O)NCc2ccco2)CC1 (stereo unspecified),0,0,0
SMILES,RORg inh,VP16 counter,KinaseGlo FLuc
COc1ccccc1NC(=O)CSCc1cc(=O)n2ccsc2n1,0,0,-
CSc1nc(=S)n(-c2ccc([N+](=O)[O-])cc2)c(C)c1C(C)=O,0,0,-
Cc1ccc(C(=O)Nc2nccs2)s1,0,0,-
O=C(Nc1nccs1)c1ccc(Br)s1,11µM,?,-
CC(=O)Nc1ccc2c(c1)n(C)c(=O)n2C,0,0,0
CCSc1nnc(NC(=O)CSc2nnc(CNC(=O)c3cc(OC)c(OC)c(OC)c3)o2)s1,16µM,?,0
CCOc1ccc(C2C(C#N)=C(N)SC(N)=C2C#N)c(OCC)c1,13µM,?,0
CCOc1ccc(-n2cc(-c3ccccc3)c3c(=S)nc[nH]c32)cc1,1µM,1.1µM,-
Cc1cc(-c2ccccc2)n2ncc(-c3ccccc3)c2n1,?,10µM,0
CC(=O)Nc1ccc(N=Cc2c(O)c(C(=O)Nc3ccccc3)cc3ccccc23)cc1,0,0,?
O=C(NCc1ccco1)C1CCCN(c2nnc(-n3cccc3)s2)C1 (stereo unspecified),0,0,-
O=C(NC(=S)Nc1cccc(NC(=O)c2ccccc2)c1)c1cccc([N+](=O)[O-])c1,?,0,0
COc1ccc(N(CC(=O)N2CCN(Cc3ccccc3)CC2)S(C)(=O)=O)cc1Cl,0,0,-
O=C(CC(Nc1cccc(Cl)c1Cl)C(=O)O)c1ccccc1 (stereo unspecified),11.2µM,0[10 µM],0
CC(C)Cn1c(N)c(C(=O)CSc2ccc3c(c2)OCCO3)c(=O)n(C)c1=O,?,11µM,0
CC(C)c1ncc([N+](=O)[O-])n1C,0,0,-
Cc1ccc(/C=C2\C(=O)NC(=O)N2C)o1,0,0,-
COc1ccc(C2=NC(c3ccccc3)CO2)cc1 (stereo unspecified),10µM,13µM,0
CCOP(=O)(OCC)C(Nc1ccc(OC)cc1)c1ccco1 (stereo unspecified),0,0,0
CC(=O)N1CCN(C(=S)c2ccc(N(C)C)cc2)CC1,0,0,0
O=C(CCl)N(c1ccccc1)c1ccccc1,14µM,?,0
CC(C)Oc1cccc(-c2cc(C(=O)N3CCN(c4ncccn4)CC3)c3ccccc3n2)c1,0,11µM,0
Cc1[nH]c(C)c(S(=O)(=O)NCC(C)c2ccccc2)c1C(=O)N1CCCCC1 (stereo unspecified),0,0,-
COC(=O)c1ccc(C)c(NC(=O)C(CCSC)NC(=O)c2cc(OC)c(OC)c(OC)c2)c1 (stereo unspecified),0,0,-
